Measurements published in PubChem BioAssay AID2685 (National Center for Advancing Translational Sciences (NCATS), 2010).
The campaign covered roughly 320,000 compounds. About 2,100 (0.66%) were called active. Inconclusive results (about 53%) are left out. The call rests on the fitted dose curve; in most records, active means well fitted inhibition curve with a large enough effect in the signal ratio, with a control signal flat (not every such curve was filed as active); inconclusive means small, poorly fitted or top-dose-only effect, or effect the other way, or a change in a side signal; inactive means flat fitted curve, though single readings scatter; the % refers to the signal ratio. Only a selection was taken, and actives are over-represented in it overall.

Test: qHTS Assay for Lipid Storage Modulators in Drosophila S3 Cells;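 on cell number change: cells counted by Cell Tracker Red CMTPX staining in the red channel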; on lipid storage change, negative = inhibition: on the % scale 0 is the no-effect control and ±100 the full control effect
Details: BODIPY lipid droplet fluorescence, 18-24 h, cells fed with added oleic acid; cell number change: measured here: cell count max response; series mostly up to 46.1 µM; lipid storage change, negative = inhibition: at the top concentration
In short: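 Laser-scanning cytometry quantifies lipid droplet accumulation (500–530 nm total intensity; droplet/cell object ratio) in oleic acid-fed (400 uM added) Drosophila S3 cells treated with a concentration series. 20 uM Triacsin C defined 100% inhibition.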
Potency means the concentration at half of the fitted maximal effect.

| SMILES | lipid storage change, negative = inhibition | cell number change | outcome | Potency |
| --- | --- | --- | --- | --- |
| COc1ccc(N2CCN(C(=S)Nc3ccc(C)cc3)CC2)cc1 | 6.03% (inactive) | 11.6% |  |  |
| C=CCSc1nc(=O)n2ccccc2n1 |  |  | inactive |  |
| CCCCC/C=C\C/C=C\C/C=C\C/C=C\CCCC(=O)O | -8.8% (inactive) | -29.6% |  |  |
| COc1ccc(C(=O)NCCOc2cccc(OC)c2)cc1 | 14.8% (inactive) | 26.7% |  |  |
| CC(C)c1onc(C(=O)N2CCOCC2)c1[N+](=O)[O-] | 2.21% (inactive) | -0.564% |  |  |
| c1ccc(-n2cc(CN3CCC(N4CCOCC4)CC3)c(-c3ccc4c(c3)OCO4)n2)cc1 | 13.6% (inactive) | 13.9% |  |  |
| Cc1cccc(CSCCNC(=O)CSCc2ccc([N+](=O)[O-])cc2)c1 |  | -21.3% |  | 14.6 µM (active) |
| O=C(O)c1ccc(-c2nnc(-c3ccccc3)o2)cc1 | 9.84% (inactive) | 25.5% |  |  |
| O=C(COC(=O)c1ccc([N+](=O)[O-])o1)Nc1nc2ccccc2s1 | -1.77% (inactive) | -3.3% |  |  |
| CCn1cc(S(=O)(=O)NC(C)c2cc(OC)ccc2OC)cn1 (centres undefined) | -0.989% (inactive) | 5.77% |  |  |
| Cc1nc(N2CCN(c3ccccc3O)CC2)c2c(-c3ccccc3)csc2n1 |  | -4.5% |  | 4.11 µM (active) |
| CC(=O)NC(c1ccccc1)c1c(O)ccc2ccccc12 (centres undefined) | -3.87% (inactive) | 0.433% |  |  |
| CCCCc1cc(=O)oc2c(C)c(OCC(=O)NCCN3CCOCC3)ccc12 |  | -17% |  | 8.2 µM (active) |
| CCC1CCCCN1C(=O)c1sc2nc(C)nc(N(CC)CC)c2c1C (centres undefined) | 7% (inactive) | 9.48% |  |  |
| CC(=O)Nc1ccc(S(=O)(=O)c2ccc(C)cc2)cc1 | -24% (inactive) | -22.1% |  |  |
| CCCN(C(=O)c1c(-c2ccccc2)noc1C)c1c(N)n(Cc2ccccc2)c(=O)[nH]c1=O |  | 9.83% |  | 1.84 µM (active) |
| Cc1csc(NC(=O)c2ccc3ccccc3n2)n1 | 5.76% (inactive) | 7.3% |  |  |
| N#CC(C(=O)NC1CCCCC1)=C1CCCCC1 | 0.277% (inactive) | 0.427% |  |  |
| CCOC(=O)C(C)(C)N(Cc1ccc(Cl)cc1)S(=O)(=O)c1ccc(Cl)c([N+](=O)[O-])c1 | 15.5% (inactive) | 5.39% |  |  |
| CCC(C)[C@H](NC(=O)NCc1ccccc1Cl)C(=O)OC (some centres undefined) | 7% (inactive) | -19% |  |  |
| Cc1cc([N+](=O)[O-])nn1CCC(=O)Nc1nccs1 | 15% (inactive) | 0.24% |  |  |
| Cc1csc(Sc2ccc([N+](=O)[O-])cc2C(=O)OCC(=O)NC(=O)NC(C)(C)C)n1 |  |  | inactive |  |
| Oc1ccc(CNC2CCCCC2)cc1 | 15.6% (inactive) | 0.0125% |  |  |
| CC(C)(C)c1ccc(C(=O)OCC(=O)NC2CC2)cc1 |  |  | inactive |  |

| SMILES | lipid storage change, negative = inhibition | cell number change | outcome | Potency |
| --- | --- | --- | --- | --- |
| COc1ccccc1/C=C/C(=O)NCc1cccnc1 | 11.8% (inactive) | -13.8% |  |  |
| COc1cccc(C2/C(=C(/O)c3ccncc3)C(=O)C(=O)N2CCCN(C)C)c1 (centres undefined) |  | 2.93% |  | 6.51 µM (active) |
| CC1CCCC(NC(=O)COC(=O)c2cccs2)C1C (centres undefined) | 2.84% (inactive) | 0.184% |  |  |
| CC1=C(C(=O)N2CCc3ccccc32)C2(CCC(C)CC2)OC1=O (centres undefined) | -2.81% (inactive) | -7.54% |  |  |
| Cc1cc(C)c(OCC(=O)Nc2ccc(S(=O)(=O)N3CCOCC3)cc2)c(C)c1 |  | 10.8% |  | 2.31 µM (active) |
| Cc1ccc(Cc2cnc(NC(=O)/C(C#N)=C/c3ccc(-c4ccccc4[N+](=O)[O-])o3)s2)cc1 | 11.5% (inactive) | -16% |  |  |
| CCCCCC/C=N/Nc1nnc(Cc2ccc(OC)c(OC)c2)c(=O)[nH]1 |  |  | inactive |  |
| CN(Cc1ccccc1)c1nnc(N)s1 | 1.26% (inactive) | -2.39% |  |  |
| C=CCn1c(C)c(C(C)=O)c(N2CCCC2)nc1=S | 0.966% (inactive) | 0.195% |  |  |
| CCOCCCNC(=O)C1CCCN1C(=O)NC1CCCCC1 (centres undefined) |  | -3.91% |  | 20.6 µM (active) |
| CCCNC(=O)c1ccccc1NC(=O)CN(c1ccccc1)S(=O)(=O)N(C)C | -15.5% (inactive) | -16.1% |  |  |
| O=[N+]([O-])c1cc(C(F)(F)F)ccc1NCCCCNS(=O)(=O)c1ccc(Cl)cc1 |  | -16.8% |  | 25.9 µM (active) |
| O=C1CC(NS(=O)(=O)c2cc(F)ccc2F)CN1c1ccc2c(c1)OCCO2 (centres undefined) |  |  | inactive |  |
| CCCCNCCCOc1ccc(C)cc1Br | -0.0338% (inactive) | 10% |  |  |
| CCCN(CCC)S(=O)(=O)c1ccc2c(c1)CCCN2C(C)=O | 13.4% (inactive) | -13.4% |  |  |
| COCCCNC(=O)CSc1nc2ccccc2c(=O)n1Cc1ccc2c(c1)OCO2 | 23.2% (inactive) | -4.93% |  |  |
| CCN(CC)S(=O)(=O)c1ccc(/C=C/C(=O)OCC(=O)Nc2cccc3ccccc23)cc1 | 7.73% (inactive) | 15.5% |  |  |
| CCc1ccc(NC(=O)c2sc3nc4n(c(=O)c3c2C)CCC4)cc1 |  | -24% |  | 2.31 µM (active) |
| O=[N+]([O-])c1cc2c(cc1Br)CCN2 |  | -0.505% | inactive |  |
| COc1ccc(Cl)cc1NC(=O)CN(C)C1CCCCC1 | 10.9% (inactive) | -8.15% |  |  |
| CCOCCCNC(=O)C1CCCN1C(=O)Nc1ccccc1[N+](=O)[O-] (centres undefined) | -4.39% (inactive) | 3.63% |  |  |
| COc1ccc(CNC(=O)CCn2c(=O)c3cccn3c3ccc(F)cc32)cc1 |  | -3.83% |  | 5.8 µM (active) |
| CCOc1ccc(CO/N=C/c2c(C)[nH]c(=O)[nH]c2=O)cc1 | -2.43% (inactive) | 3.8% |  |  |
